Reference: the supplement of paper PMC8728848
Many of the other results were omitted from the sample, so the strongest signals are more common in it than they were.

Columns and labels:
Experiment in all cases: glycan array binding signal (z-score within array); higher = stronger binding
Settings in all cases: glycan notation: IUPAC condensed, linker removed
[1] = biological target: Fuc(a1-2)Gal(b1-3)GalNAc(b1-4)[Neu5Ac(a2-3)]Gal(b1-4)Glc
Summary of the method: (§1)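 Glycan array binding is given as a within-array Z-score, which can be read as non-binding when negative. The arrays, 3228 of them, came from the Consortium for Functional Glycomics database and were retained only where the protein sequence was available. Z-scores were averaged across arrays of the same protein sequence at different concentrations or buffers and across linkers.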

[2] = biological target: Fuc(a1-2)Gal(b1-3)GlcNAc6S
Summary of the method: as §1

[3] = biological target: Fuc(a1-2)Gal(b1-3)[Fuc(a1-4)]GlcNAc(b1-2)Man(a1-3)[Fuc(a1-2)Gal(b1-3)[Fuc(a1-4)]GlcNAc(b1-2)Man(a1-3)]Man(b1-4)GlcNAc(b1-4)GlcNAc
Summary of the method: as §1

Fuc(a1-2)Gal(b1-4)Glc6S = biological target: Fuc(a1-2)Gal(b1-4)Glc6S
Summary of the method: as §1

[4] = biological target: Fuc(a1-2)Gal(b1-4)GlcNAc(b1-2)[Fuc(a1-2)Gal(b1-4)GlcNAc(b1-4)]Man(a1-3)[Fuc(a1-2)Gal(b1-4)GlcNAc(b1-2)Man(a1-6)]Man(b1-4)GlcNAc(b1-4)GlcNAc
Summary of the method: as §1

Fuc(a1-2)GlcNAc = biological target: Fuc(a1-2)GlcNAc
Summary of the method: as §1

[5] = biological target: Fuc(a1-2)[Gal(a1-3)]Gal(b1-3)GalNAc(b1-3)Gal(a1-4)Gal(b1-4)Glc
Summary of the method: as §1

[6] = biological target: Fuc(a1-2)[Gal(a1-3)]Gal(b1-3)GlcNAc(b1-3)GalNAc
Summary of the method: as §1

[7] = biological target: Fuc(a1-2)[Gal(a1-3)]Gal(b1-4)[Fuc(a1-3)]GlcNAc
Summary of the method: as §1

[8] = biological target: Fuc(a1-2)[GalNAc(a1-3)]Gal(b1-4)[Fuc(a1-3)]GlcNAc(b1-3)GalNAc
Summary of the method: as §1

[9] = biological target: Fuc(a1-2)[GalNAc(a1-4)]Gal(b1-4)GlcNAc
Summary of the method: as §1

[10] = biological target: Fuc(a1-3)[Gal(b1-4)]GlcNAc(b1-3)Gal(b1-3)[Fuc(a1-4)]GlcNAc
Summary of the method: as §1

[11] = biological target: Fuc(a1-3)[GalNAc(b1-4)]GlcNAc
Summary of the method: as §1

Gal(a1-3)Gal(b1-3)Glc = biological target: Gal(a1-3)Gal(b1-3)Glc
Summary of the method: as §1

[12] = biological target: Gal(a1-3)Gal(b1-4)GlcNAc(b1-2)Man(a1-3)[Gal(a1-3)Gal(b1-4)GlcNAc(b1-2)Man(a1-6)]Man(b1-4)GlcNAc(b1-4)GlcNAc
Summary of the method: as §1

Gal(a1-3)GlcNAc = biological target: Gal(a1-3)GlcNAc
Summary of the method: as §1

[13] = biological target: Gal(b1-3)GalNAc(a1-3)[Fuc(a1-2)]Gal(b1-4)Glc
Summary of the method: as §1

[14] = biological target: Gal(b1-3)GalNAc(a1-3)[Fuc(a1-2)]Gal(b1-4)GlcNAc
Summary of the method: as §1

[15] = biological target: Gal(b1-3)GlcNAc(a1-6)Gal(b1-4)GlcNAc
Summary of the method: as §1

[16] = biological target: Gal(b1-3)GlcNAc(b1-3)Gal(b1-4)GlcNAc
Summary of the method: as §1

[17] = biological target: Gal(b1-3)[Neu5Ac(a2-6)]GlcNAc(b1-4)Gal(b1-4)Glc
Summary of the method: as §1

Gal(b1-4)GlcNAc = biological target: Gal(b1-4)GlcNAc
Summary of the method: as §1

[18] = biological target: Gal(b1-4)GlcNAc(b1-2)[Gal(b1-4)GlcNAc(b1-4)]Man(a1-3)[Gal(b1-4)GlcNAc(b1-2)[Gal(b1-4)GlcNAc(b1-6)]Man(a1-6)]Man(b1-4)GlcNAc(b1-4)GlcNAc
Summary of the method: as §1

[19] = biological target: Gal(b1-4)GlcNAc(b1-2)[Gal(b1-4)GlcNAc(b1-6)]Man(a1-6)[Gal(b1-4)GlcNAc(b1-2)Man(a1-3)]Man(b1-4)GlcNAc(b1-4)[Fuc(a1-6)]GlcNAc
Summary of the method: as §1

[20] = biological target: Gal(b1-4)GlcNAc(b1-2)[Gal(b1-4)GlcNAc(b1-6)]Man(a1-6)[GlcNAc(b1-4)][Gal(b1-4)GlcNAc(b1-2)Man(a1-3)]Man(b1-4)GlcNAc(b1-4)GlcNAc
Summary of the method: as §1

[21] = biological target: Gal3S(b1-4)[Fuc(a1-3)]Glc6S
Summary of the method: as §1

[22] = biological target: GalNAc(b1-3)Gal(a1-4)Gal(b1-4)GlcNAc(b1-3)Gal(b1-4)Glc
Summary of the method: as §1

[23] = biological target: GalNAc3S(b1-4)[Fuc(a1-3)]GlcNAc
Summary of the method: as §1

GalNAc4S6S(b1-4)GlcNAc = biological target: GalNAc4S6S(b1-4)GlcNAc
Summary of the method: as §1

[24] = biological target: Glc(a1-6)Glc(a1-6)Glc(a1-6)Glc
Summary of the method: as §1

[25] = biological target: GlcNAc(a1-4)Gal(b1-4)GlcNAc(b1-3)Gal(b1-4)[Fuc(a1-3)]GlcNAc(b1-3)Gal(b1-4)[Fuc(a1-3)]GlcNAc
Summary of the method: as §1

[26] = biological target: GlcNAc(b1-3)Gal(b1-4)GlcNAc(b1-2)[GlcNAc(b1-3)Gal(b1-4)GlcNAc(b1-6)]Man(a1-6)[GlcNAc(b1-3)Gal(b1-4)GlcNAc(b1-2)Man(a1-3)]Man(b1-4)GlcNAc(b1-4)GlcNAc
Summary of the method: as §1

[27] = biological target: GlcNAc(b1-3)Gal(b1-4)GlcNAc(b1-3)Gal(b1-4)GlcNAc(b1-3)Gal(b1-4)GlcNAc(b1-3)Gal(b1-4)GlcNAc(b1-2)[GlcNAc(b1-3)Gal(b1-4)GlcNAc(b1-3)Gal(b1-4)GlcNAc(b1-3)Gal(b1-4)GlcNAc(b1-3)Gal(b1-4)GlcNAc(b1-6)]Man(a1-6)[GlcNAc(b1-3)Gal(b1-4)GlcNAc(b1-3)Gal(b1-4)GlcNAc(b1-3)Gal(b1-4)GlcNAc(b1-3)Gal(b1-4)GlcNAc(b1-2)Man(a1-3)]Man(b1-4)GlcNAc(b1-4)[Fuc(a1-6)]GlcNAc
Summary of the method: as §1

[28] = biological target: GlcNAc(b1-3)[GlcNAc(b1-6)]Gal(b1-4)GlcNAc
Summary of the method: as §1

[29] = biological target: GlcNAc(b1-3)[GlcNAc(b1-6)]GlcNAc
Summary of the method: as §1

[30] = biological target: GlcNAc(b1-4)Gal(b1-4)GlcNAc
Summary of the method: as §1

[31] = biological target: Man(a1-2)Man(a1-3)[Man(a1-2)Man(a1-6)]Man(a1-6)[Man(a1-2)Man(a1-2)Man(a1-3)]Man(b1-4)GlcNAc(b1-4)GlcNAc
Summary of the method: as §1

[32] = biological target: Man(a1-2)Man(a1-3)[Man(a1-3)[Man(a1-6)]Man(a1-6)]Man(b1-4)GlcNAc(b1-4)GlcNAc
Summary of the method: as §1

[33] = biological target: Man(a1-2)Man(a1-3)[Man(a1-6)]Man(a1-6)[Man(a1-2)Man(a1-3)]Man(b1-4)GlcNAc(b1-4)GlcNAc
Summary of the method: as §1

[34] = biological target: Man(a1-3)[Man(a1-6)]Man(a1-6)[Man(a1-3)]Man(b1-4)GlcNAc(b1-4)GlcNAc
Summary of the method: as §1

[35] = biological target: Neu5Ac(a2-3)Gal(b1-4)GlcNAc(b1-3)Gal(b1-4)GlcNAc(b1-3)Gal(b1-4)GlcNAc(b1-2)Man(a1-3)[Neu5Ac(a2-3)Gal(b1-4)GlcNAc(b1-3)Gal(b1-4)GlcNAc(b1-3)Gal(b1-4)GlcNAc(b1-2)Man(a1-6)]GalNAc
Summary of the method: as §1

[36] = biological target: Neu5Ac(a2-3)Gal(b1-4)GlcNAc(b1-6)[Neu5Ac(a2-3)Gal(b1-3)]GalNAc
Summary of the method: as §1

[37] = biological target: Neu5Ac(a2-3)Gal(b1-4)[Fuc(a1-3)]GlcNAc
Summary of the method: as §1

[38] = biological target: Neu5Ac(a2-3)Gal(b1-4)[Fuc(a1-3)]GlcNAc(b1-3)GalNAc
Summary of the method: as §1

[39] = biological target: Neu5Ac(a2-3)Gal6S(b1-4)[Fuc(a1-3)]GlcNAc
Summary of the method: as §1

Neu5Ac(a2-6)Gal = biological target: Neu5Ac(a2-6)Gal
Summary of the method: as §1

[40] = biological target: Neu5Ac(a2-6)Gal(b1-4)GlcNAc(b1-2)Man(a1-6)Man(b1-4)GlcNAc(b1-4)GlcNAc
Summary of the method: as §1

[41] = biological target: Neu5Ac(a2-6)Gal(b1-4)GlcNAc(b1-2)Man(a1-6)[Gal(b1-4)GlcNAc(b1-2)Man(a1-3)]Man(b1-4)GlcNAc(b1-4)GlcNAc
Summary of the method: as §1

[42] = biological target: Neu5Ac(a2-6)Gal(b1-4)GlcNAc(b1-2)Man(a1-6)[GlcNAc(b1-2)Man(a1-3)]Man(b1-4)GlcNAc(b1-4)GlcNAc
Summary of the method: as §1

[43] = biological target: Neu5Ac(a2-6)Gal(b1-4)GlcNAc(b1-6)GalNAc
Summary of the method: as §1

[44] = biological target: Neu5Ac(a2-6)Gal(b1-4)GlcNAc(b1-6)[Gal(b1-3)]GalNAc
Summary of the method: as §1

Neu5Ac(a2-8)Neu5Ac = biological target: Neu5Ac(a2-8)Neu5Ac
Summary of the method: as §1

[45] = biological target: Neu5Gc(a2-3)Gal(b1-3)GlcNAc
Summary of the method: as §1

B1: XL-35 (Xenopus laevis) (protein)
chain: MLVHILLLLVTGGLSQSCDPVVIVASKNMVKQLDCDKFRNCKEIKDSNEEAQDGIYTLTSPDGISYQTFCDMTTNGGGWTLVASVHENNMAGKCTIGDRWSSQQGNRADYPEGDGNWANYNTFGSAGGATSDDYKNPGYYDIEAYNLGVWHVPNKTPLSVWRNSSLQRYRTTDGILFKHGGNLFSLYRIYPVKYGIGSCSKDSGPTVPVVYDLGSANLTASFYSPGFRSQFTPGYIQFRPINTEKAALALCPGMKMESCNVEHVCIGGGGYFPEADPRQCGDFAAYDFNGYGTKKFNSAGIEITEAAVLLFYL
glycan array binding signal (z-score) [1]: -0.108
glycan array binding signal (z-score) [2]: -0.184
glycan array binding signal (z-score) [3]: -0.215
glycan array binding signal (z-score) (Fuc(a1-2)Gal(b1-4)Glc6S): 0.014
glycan array binding signal (z-score) [4]: 0.358
glycan array binding signal (z-score) (Fuc(a1-2)GlcNAc): -0.021
glycan array binding signal (z-score) [5]: -0.322
glycan array binding signal (z-score) [6]: -0.477
glycan array binding signal (z-score) [7]: -0.202
glycan array binding signal (z-score) [8]: 20.3
glycan array binding signal (z-score) [9]: -0.131
glycan array binding signal (z-score) [10]: -0.053
glycan array binding signal (z-score) [11]: 6.12
glycan array binding signal (z-score) (Gal(a1-3)Gal(b1-3)Glc): 2.36
glycan array binding signal (z-score) [12]: 0.152
glycan array binding signal (z-score) (Gal(a1-3)GlcNAc): 15.9
glycan array binding signal (z-score) [13]: -0.227
glycan array binding signal (z-score) [14]: -0.337
glycan array binding signal (z-score) [15]: -0.171
glycan array binding signal (z-score) [16]: -0.474
glycan array binding signal (z-score) [17]: 0.794
glycan array binding signal (z-score) (Gal(b1-4)GlcNAc): -0.066
glycan array binding signal (z-score) [18]: 0.777
glycan array binding signal (z-score) [19]: 0.078
glycan array binding signal (z-score) [20]: -0.452
glycan array binding signal (z-score) [21]: 0.818
glycan array binding signal (z-score) [22]: -0.027
glycan array binding signal (z-score) [23]: -0.078
glycan array binding signal (z-score) (GalNAc4S6S(b1-4)GlcNAc): 0.078
glycan array binding signal (z-score) [24]: 0.158
glycan array binding signal (z-score) [25]: 1.05
glycan array binding signal (z-score) [26]: 0.95
glycan array binding signal (z-score) [27]: 0.094
glycan array binding signal (z-score) [28]: -0.01
glycan array binding signal (z-score) [29]: -0.058
glycan array binding signal (z-score) [30]: 4.54
glycan array binding signal (z-score) [31]: -0.156
glycan array binding signal (z-score) [32]: -0.086
glycan array binding signal (z-score) [33]: -0.092
glycan array binding signal (z-score) [34]: 0.065
glycan array binding signal (z-score) [35]: 0.335
glycan array binding signal (z-score) [36]: -0.518
glycan array binding signal (z-score) [37]: -0.21
glycan array binding signal (z-score) [38]: 0.775
glycan array binding signal (z-score) [39]: -0.241
glycan array binding signal (z-score) (Neu5Ac(a2-6)Gal): -0.04
glycan array binding signal (z-score) [40]: -0.2
glycan array binding signal (z-score) [41]: -0.115
glycan array binding signal (z-score) [42]: 0.009
glycan array binding signal (z-score) [43]: -0.112
glycan array binding signal (z-score) [44]: 0.356
glycan array binding signal (z-score) (Neu5Ac(a2-8)Neu5Ac): -0.216
glycan array binding signal (z-score) [45]: -0.235
